12-LOX inh = ALOX12 (human) lipoxygenase inhibition. purified 12hLO, xylenol orange hydroperoxide absorbance. Potency, µM (series often up to 108 µM), without a hit: at the top dose activity change, negative = inhibition, most hits filed as inhibitors. P18054. actives 1.1% (n = 580,000); also: % is scaled to controls: 0 for no effect and ±100 for the full control effect
Target sequence (P18054 whole entry, looked up): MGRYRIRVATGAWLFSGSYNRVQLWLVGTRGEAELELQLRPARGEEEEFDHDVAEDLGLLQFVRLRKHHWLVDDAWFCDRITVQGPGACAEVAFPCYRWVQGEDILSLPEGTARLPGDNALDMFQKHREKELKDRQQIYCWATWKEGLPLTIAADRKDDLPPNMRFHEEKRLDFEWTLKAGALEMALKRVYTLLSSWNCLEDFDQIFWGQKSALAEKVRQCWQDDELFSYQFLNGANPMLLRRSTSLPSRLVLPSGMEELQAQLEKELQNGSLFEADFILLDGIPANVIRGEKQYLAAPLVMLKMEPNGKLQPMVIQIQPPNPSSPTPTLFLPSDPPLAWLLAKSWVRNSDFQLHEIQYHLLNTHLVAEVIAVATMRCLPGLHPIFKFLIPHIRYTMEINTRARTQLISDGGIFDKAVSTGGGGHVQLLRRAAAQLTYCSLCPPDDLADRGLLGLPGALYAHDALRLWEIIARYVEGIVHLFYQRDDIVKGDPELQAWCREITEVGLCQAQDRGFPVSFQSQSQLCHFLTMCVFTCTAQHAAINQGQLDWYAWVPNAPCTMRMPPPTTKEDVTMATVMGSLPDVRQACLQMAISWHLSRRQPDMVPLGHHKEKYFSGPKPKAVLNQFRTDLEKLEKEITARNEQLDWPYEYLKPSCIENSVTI
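Hydroperoxide product was detected by ferrous iron/xylenol orange as the 573 to 405 nm absorbance ratio. Arachidonic acid at 40 uM (final) was turned over for 30 min at room temperature by 150 nM human 12hLO, pH 7.0 Hepes buffer, after 15 min compound preincubation.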
GRP78 ERSR act = inducers of ER stress response in human glioma cells. U87-MG GRP78 promoter luciferase reporter, 16 h. Potency, µM, without a hit: at the highest dose activation, actives largely listed as activators. actives 0.02% (n = 420,000). AID 602332; also: series mostly up to about 76 µM; % of control where 0% means no effect; nearly all actives have a fitted effect of over 35% in size
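Stably transfected U87-MG glioma cells carrying a GRP78-based luciferase sensor; 16 h compound incubation. Luminescence end-point read 10 min after Bright-Glo addition at room temperature.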
Sfp PPTase inh = blocks B. subtilis Sfp PPTase activity; Q9F4F7; Biochemical Sfp PPTase activity, qHTS; Potency, µM, without a hit: largest response in the series, negative = inhibition, hits mostly inhibitors; actives 3.5% (n = 310,000); AID 1490;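 also: the enzyme is Sfp with the accession as filed and its product quenches rhodamine fluorescence; 0% = enzyme reaction without inhibitor and -100% = no enzyme wells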
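Buffer: 50 mM Hepes-Na pH 7.6, 10 mM MgCl2, 0.01% Nonidet P-40, 0.01% BSA. Enzyme 15 nM, pre-exposed to compound 15 min; substrates then added and fluorescence change tracked over 30 min.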
VDR inhibitor = blocks the human vitamin D receptor; P11473; VDR-SRC2-3 peptide fluorescence polarization, 2 h; Potency, µM, for inactives: max response, negative = inhibition, most hits filed as inhibitors; actives 0.93% (n = 400,000); AID 504847; also: % is scaled to controls: 0 for no effect and ±100 for the full control effect
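VDR–SRC2-3 interaction, FP format. Cmpds 23 nl via pintool, brief spin, 2 h ambient incubation.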
G9a block = blocks human histone lysine methyltransferase G9a | Q96KQ7 | G9a H3K9 monomethylation, AlphaScreen, 2 h | Potency, µM (doses to about 102 µM), inactives show at the highest dose activity, negative = inhibition, hits mostly inhibitors | actives 8.8% (n = 350,000) | AID 504332; also: % is scaled to controls: 0 for no effect and ±100 for the full control effect; nearly all actives have a fitted effect of over 75% in size
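AlphaScreen detection with an anti-monomethyl H3K9 antibody quantified product after a 2 h room-temperature reaction containing 500 nM biotinylated H3K9 peptide, 20 µM SAM and 20 nM enzyme, which had been preincubated 15 min with compound.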
* marks the source's active call; other numbers are inactive results; ? = inconclusive; . = not tested or not shown; ! = not confirmed by another sample; [ ] = remark or other dose. Only a selection was taken, and hits are over-represented in it overall. Calls follow the shape of the dose curve; as a rule, active = well fitted curve in the direction sought with a large enough effect; inconclusive = small, poorly fitted or top-dose-only effect, or another doubt; inactive = no such curve, though single readings can be large; an effect the other way counts as inactive or inconclusive. Potency is read from the fitted curve at half-maximal effect.

SMILES	12-LOX inh	GRP78 ERSR act	Sfp PPTase inh	VDR inhibitor	G9a block
O=C(C1CCN(S(=O)(=O)c2cccc3cccnc23)CC1)N1CC=C(c2ccccc2)CC1	.	.	6.0%	.	?
COc1cccc(N2C(=O)CC(N3CCN(CCN=CC4=C(O)CC(C)(C)CC4=O)CC3)C2=O)c1 (configuration not stated)	18.7%	-4.8%	8.0%	-13.2%	-5.7%
O=C1NCCCCCCN(C(=O)CC2CCCCC2)[C@H]2CCCC[C@@H]12	-3.2%	.	.	.	.
O=C(N/N=C/c1ccccn1)c1ccc(NC(=O)c2ccc(F)cc2)cc1	15.8%	1.3%	-24.1%	16.4%	50.1µM*
Cc1ccc(NC(CC(=O)c2ccccc2)C(=O)O)cc1Cl (configuration not stated)	?	-0.8%	?	?	.
NC(N)=N/N=C/c1ccc(OCc2ccc(Cl)cc2)cc1	?	1.4%	22.4µM*	12.7%	?
COc1ccc(OC)c(-c2nnc(NC(=O)C(C)Sc3nncn3C)s2)c1 (configuration not stated)	12.4%	2.4%	?	3.0%	31.6µM*
c1cncc(CNc2nc(-c3ccoc3)nc3ccccc23)c1	?	-3.9%	39.8µM*	?	.
COc1cc(NC(=O)COc2ccc3c(C)c(C)c(=O)oc3c2)cc(OC)c1	-2.8%	.	.	.	.
Cc1ccc2c(ccc(=S)n2C)c1	?	6.1%	-16.0%	4.7%	39.8µM*
CCCn1nnc(NC(=S)NC(=O)c2ccc(-c3ccc(Br)cc3)o2)n1	-6.9%	-4.0%	-26.2%	-13.1%	?
COc1ccc(Nc2cc(C)nc3nc(C)nn23)cc1Cl	-34.6%	-5.0%	-18.0%	-11.5%	89.1µM*
Cc1ccc(C)c(N(CC(=O)NCCSCc2ccco2)S(C)(=O)=O)c1	177.6%	-0.7%	20µM*	0.4%	?
CCN(C(=O)COC(=O)/C=C/c1ccc(C)o1)c1c(N)n(Cc2ccccc2)c(=O)[nH]c1=O	?	-5.7%	.	-16.8%	11.2µM*
COc1ccccc1NC(=O)C(C)OC(=O)c1cc(C)nc2ccccc12 (configuration not stated)	5.3%	.	.	.	.
CCNCc1ccc(-c2ccccc2Cl)o1	-13.0%	.	.	.	.
CCOC(=O)CON1C(=O)c2ccccc2C1=O	0.3%	-1.1%	-17.6%	13.9%	-60.6%
COc1ccc(OC)c(C(=O)c2oc3cc(NC(=O)C4CC4)ccc3c2C)c1	23.3%	.	.	.	.
COc1ccccc1C1CC(=O)Oc2cc(O)ccc21 (configuration not stated)	-3.6%	-0.6%	2.8%	-3.6%	17.1%
OCCN(CCO)c1nc(N2CCCCC2)c2nc(N(CCO)CCO)nc(N3CCCCC3)c2n1	44.7µM*!	-4.8%	-25.6%	-19.6%	22.4µM*
CCOC(=O)c1ccc(NC(=O)c2nsc3ccccc23)cc1	44.7µM*	.	.	14.6%	3.16µM*
COc1ccccc1-c1ccccc1CN1CCC(C)(NC(C)=O)C1 (configuration not stated)	2.3%[176 µM]	.	.	.	.
CCOc1ccc(C(=O)NC2CCN(c3cc(-c4ccc(OC)cc4)[nH]n3)CC2)cc1OCC	3.5%	.	.	.	.
COC(=O)c1ccc(NC(=S)NC2c3ccccc3CC2O)cc1 (configuration not stated)	?	1.2%	8.3%	-15.9%	50.1µM*
O=C(O)CCOc1ccc(Cl)cc1	-9.2%	.	.	.	.
SMILES	12-LOX inh	GRP78 ERSR act	Sfp PPTase inh	VDR inhibitor	G9a block
CC(=O)Nc1ccc(S(=O)(=O)N[C@H]2CO[C@H]3[C@@H]2OC[C@@H]3n2nnnc2Oc2ccc3c(c2)OCO3)cc1	1.3%	.	.	.	.
O=C(COC(=O)c1ccc([N+](=O)[O-])s1)NCc1ccc(F)cc1	-5.4%	-2.0%	14.8%	11.6%	-14.1%[59 µM]
Cc1[nH]c2ccccc2c1Cc1n[nH]c(=S)o1	?	-2.9%	7.7%	-20.1%	8.91µM*
COc1ccccc1CNC(=O)N(C)CCOc1ccccc1C	-6.5%	.	.	.	.
CCN(CC)C(=O)N1CC(Oc2ccccc2-c2nc(-c3cnccn3)no2)C1	-2.0%	.	.	.	.
Cc1c(C(=O)NN)nn(-c2ccc(Cl)cc2)c(=O)c1C#N	-7.8%	-7.8%	6.7%	2.7%	44.7µM*
CCCOc1c(OC)cccc1C1CC(=O)Nc2c1c(C)nn2-c1ccc(Cl)nn1 (configuration not stated)	-16.1%	.	.	.	.
CN(C(=O)COC(=O)CSc1ccc(C(N)=O)cc1[N+](=O)[O-])C1CCS(=O)(=O)C1 (configuration not stated)	-2.5%	-2.9%	.	-29.4%	-40.9%
O=C(/C=C/c1ccco1)Nc1cccnc1Cl	0.0%	-1.6%	50.1µM*	-17.6%	79.4µM*
COc1ccc(NC(=O)NCCCN2CCCC2=O)cc1	475.8%	-1.3%	13.1%	-5.0%	?
COc1cc(C2CC(=O)N3CN(c4cccc(C)c4)CSC3=C2C#N)ccc1O (configuration not stated)	2µM*	.	.	.	.
O=C1CCC2(CCN(C(=O)c3ccco3)CC2)CN1CC1CCCO1 (configuration not stated)	19.6%	.	.	.	.
CNC(=O)Nc1cccc(-c2ccnc(C)n2)c1	0.0%	-1.4%	1.5%	0.4%	.
C=CCn1c(C)nnc1SCC(=O)Nc1oc(C)c2c(C)n[nH]c(=O)c12	-1.6%	-1.7%	.	-3.8%	31.6µM*
CC(=O)NC1(C)CCN(Cc2ccccc2-c2cccc(C(C)=O)c2)C1 (configuration not stated)	35.5µM*	.	.	.	.
CCCNC(=O)C1CCN(C(=O)c2ccc(C(F)(F)F)cc2)CC1	4.0%	.	.	.	.
S=c1[nH]c(-c2ccccc2)cn1/N=C/c1ccncc1	?	-4.2%	79.4µM*	-3.4%	1.58µM*
COc1ccc(N2CCN(C(=O)CCn3cnc4onc(-c5ccc(F)cc5)c4c3=O)CC2)cc1	?	-5.6%	.	13.2%	14.1µM*
Cc1ccc(SCC(=O)Nc2oc(C)c3c(C)n[nH]c(=O)c23)cc1C	?	-4.3%	.	-28.0%	0.9%[12.7 µM]
O=C(NNc1ccc(Cl)cc1)c1cccs1	?	-1.8%	-1.1%	?	10µM*
CCOC(=O)C(=NC(C)(C)C)NNc1cc(Cl)ccc1Cl	-13.5%	-1.5%	-7.0%	2.7%	17.8µM*
CCCCCCOc1ccc(C(=O)COC(=O)c2ccc(Br)cc2)cc1	21.5%	.	.	.	.
CCOc1ccccc1OCCOCCN1CC(C)OC(C)C1 (configuration not stated)	-30.5%	-5.3%	0.2%	-3.3%	15.8µM*
Cc1ccc(-c2nnn(Cc3csc(-c4ccc(C)cc4)n3)n2)cc1	4.0%	.	.	.	.
O=C1c2oc3ccc(F)cc3c(=O)c2C(c2ccncc2)N1CCN1CCOCC1 (configuration not stated)	.	.	-2.3%	.	50.1µM*
CC(=O)Nc1ccc(NC(=O)CSc2ncc(C(=O)Nc3ccc(F)cc3)c(=O)n2C)cc1	-18.1%	0.5%	.	-1.8%	-6.3%
O=C1Cc2ccccc2C(c2ccc(Cl)cc2Cl)N1 (configuration not stated)	-0.9%	-5.2%	21.2%	-6.8%	-4.7%
Cc1ccccc1NC(=O)c1cccc(NC(=O)c2ccco2)c1	18.9%	-1.8%	20.4%	4.0%	31.0%
O=[N+]([O-])c1ccc(N2CCN(c3ccccc3Cl)CC2)cn1	?	4.8%	17.0%	-0.3%	-33.0%
CC1=NN(c2nc(-c3ccc(C)cc3)cs2)C(=O)C1N=Nc1ccc2ccccc2c1 (configuration not stated)	0.0%	0.1%	10.8%	15.3%	1µM*

Screening results (PubChem BioAssay)
